Each structure is given as a SMILES string. In all, about 360,000 compounds went through this assay and about 510 (0.14%) were called active.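 The calls were made as follows: active = mean normalized replicate activity at least 40 and at least half of replicates scoring 40 or more; inconclusive = only one of the two criteria met; inactive = mean below 40 and under half of replicates reaching 40.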 The list comes from a sample in which actives are over-represented; it also holds similar structures and randomly drawn compounds.

DNA repair and recombination protein RAD54-like (Homo sapiens), sequence (Q92698 whole entry, looked up): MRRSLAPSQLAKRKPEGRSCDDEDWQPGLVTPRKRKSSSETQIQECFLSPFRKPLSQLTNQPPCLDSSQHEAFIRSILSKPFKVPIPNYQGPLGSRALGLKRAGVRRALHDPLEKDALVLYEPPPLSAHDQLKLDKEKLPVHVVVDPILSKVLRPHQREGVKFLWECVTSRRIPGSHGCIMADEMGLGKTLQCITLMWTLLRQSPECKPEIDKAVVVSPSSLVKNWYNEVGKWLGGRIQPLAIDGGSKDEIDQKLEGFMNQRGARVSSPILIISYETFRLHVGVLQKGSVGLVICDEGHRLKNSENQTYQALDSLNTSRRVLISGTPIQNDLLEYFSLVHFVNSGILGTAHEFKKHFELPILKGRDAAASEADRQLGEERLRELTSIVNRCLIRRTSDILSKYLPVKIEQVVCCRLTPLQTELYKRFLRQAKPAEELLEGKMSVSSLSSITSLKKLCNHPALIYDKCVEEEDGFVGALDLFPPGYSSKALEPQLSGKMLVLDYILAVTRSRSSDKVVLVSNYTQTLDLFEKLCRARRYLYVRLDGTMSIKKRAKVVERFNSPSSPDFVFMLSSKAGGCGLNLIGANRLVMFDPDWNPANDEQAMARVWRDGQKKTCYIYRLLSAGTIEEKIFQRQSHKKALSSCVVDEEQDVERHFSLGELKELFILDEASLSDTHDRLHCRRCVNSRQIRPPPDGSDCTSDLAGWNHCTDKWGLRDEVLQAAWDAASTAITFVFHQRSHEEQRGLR

The assay concerns the target DNA repair and recombination protein RAD54-like (Homo sapiens) (UniProt Q92698). Description: RAD54 Holliday junction migration blockers – biochemical, fluorescence, single point, primary screen (AID 602329).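 Also: 0% = median of neutral control wells and 100% = median of positive control wells; inhibitors cause a drop in the FAM fluorescence signal.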 Conditions: RAD54 Holliday junction branch migration, FAM/BHQ fluorescence; at 10.4 µM; hits give high values.
For `C[C@H](CO)N1C[C@H](C)[C@@H](CN(C)S(=O)(=O)c2cn(C)cn2)Oc2ccc(N(C)C)cc2CC1=O`, the inhibition (as a rule, the drop in the measured response relative to a control, in per cent) is -0.235% (inactive).
Under `Cn1cnc(S(=O)(=O)N2C[C@H](O)COC[C@@H]3O[C@H](CC(=O)NCc4cccc(F)c4)CC[C@H]32)c1` stands 7.2% (inactive); under `COc1ccc(CN(C)C[C@@H]2Oc3ccc(NC(=O)NC(C)C)cc3C(=O)N([C@@H](C)CO)C[C@H]2C)cc1`, 56.8% (active).
Under `CCC(=O)N1C[C@H](C)[C@H](OC)CN(C)C(=O)c2ccc(NC(=O)c3cnccn3)cc2OC[C@@H]1C` stands -7.7% (inactive).
Under `C[C@@H]1CN([C@@H](C)CO)C(=O)c2ccccc2-c2ccccc2CO[C@H]1CN(C)C(=O)Nc1ccccc1` stands 2.07% (inactive); under `CC(C)n1cnc2c(NCc3ccccc3)cc(OCC3CCN(C)CC3)cc21`, 78.7% (active); under `O=C(C[C@H]1CC[C@H]2[C@@H](COC[C@H](O)CN2C(=O)c2ccncc2)O1)NCc1cc(F)cc(F)c1`, 1.6% (inactive).
Consider `COC(=O)[C@@H]1[C@@H](CO)[C@@H]2Cn3c(ccc(-c4ccccc4)c3=O)[C@@H]2N1C(=O)C1CC1`, for which the inhibition was -7.82% (inactive).
Under `CCC(=O)N1C[C@@H](C)[C@@H](OC)CN(C)C(=O)c2ccc(NC(=O)c3ccccc3)cc2OC[C@H]1C` stands -5.42% (inactive); under `Cc1ccc(S(=O)(=O)Nc2ccc3c(c2)C(=O)N([C@@H](C)CO)C[C@H](C)[C@@H](CN(C)C(=O)Nc2ccc(F)cc2)OCCCC[C@H](C)O3)cc1`, 8.58% (inactive).
The value for `CCCCCn1c(=O)c(C(=O)OCC)c(Cl)c2ccccc21` was 0.614% (inactive); that for `C[C@H](CO)N1C[C@H](C)[C@H](CN(C)C)Oc2ncc(-c3ccncc3)cc2C1=O` was 8.42% (inactive); that for `CC(=O)N(C)C[C@@H]1Oc2cc(C#Cc3ccccc3F)ccc2S(=O)(=O)N([C@@H](C)CO)C[C@@H]1C` was -0.527% (inactive).
Under `C/C=C/c1ccc2c(c1)O[C@H](CN(C)C(=O)CN(C)C)[C@H](C)CN([C@@H](C)CO)S2(=O)=O` stands -12.5% (inactive); under `CCN(C[C@@H]1[C@@H](c2ccccc2)[C@H](CO)N1C(C)=O)C(=O)NC(C)C`, -5% (inactive).
For `CN1CCN(Cc2c(O)ccc3c2oc(=O)c2ccccc23)CC1`, the inhibition is 61.1% (active).
For the molecule `CNC[C@H]1Oc2cc(C#Cc3ccccc3)ccc2S(=O)(=O)N([C@@H](C)CO)C[C@@H]1C`, the inhibition was 1.19% (inactive).
The value for `CO[C@@H]1CN(C)C(=O)c2cc(NS(=O)(=O)CC(F)(F)F)ccc2OC[C@@H](C)N(Cc2ccccn2)C[C@H]1C` was -9.64% (inactive); that for `C[C@@H]1CN([C@H](C)CO)S(=O)(=O)c2ccc(C3=CCCC3)cc2O[C@@H]1CN(C)C(=O)C1CCC1` was -3.7% (inactive); that for `O=C(C[C@H]1CC[C@@H](NC(=O)c2ccccc2)[C@@H](CO)O1)NCc1ccncn1` was -7.18% (inactive).
The value for `Cc1noc(C)c1NC(=O)Nc1cccc2c1O[C@@H](CN(C)Cc1ccc3c(c1)OCO3)[C@@H](C)CN([C@@H](C)CO)C2=O` was 7.78% (inactive); that for `C[C@H]1CN([C@@H](C)CO)C(=O)c2cc(C#CC3CCCC3)cnc2O[C@@H]1CN(C)C(=O)Cc1ccccn1` was 3.4% (inactive).
Under `Cc1cc(C)c2nc3nc(C)cc(C)c3c(N)c2c1` stands 96% (active); under `CCC(=O)N(C)C[C@@H]1Oc2ncc(/C=C/c3ccccc3)cc2C(=O)N([C@@H](C)CO)C[C@H]1C`, 0.476% (inactive); under `N#C[C@@H]1[C@H](c2ccc(C#CC3CCCCC3)cc2)[C@@H](CO)N1S(=O)(=O)c1ccccc1`, 1.51% (inactive).
Regarding `Cc1ccc(S(=O)(=O)N(C)C[C@@H]2Oc3ccc(NC(=O)Nc4ccc5c(c4)OCO5)cc3C(=O)N([C@@H](C)CO)C[C@@H]2C)cc1`, the inhibition was 2.81% (inactive).
Under `COCC#Cc1cnc2c(c1)C(=O)N([C@H](C)CO)C[C@H](C)[C@H](CN(C)C(=O)Nc1cc(F)ccc1F)O2` stands 0.435% (inactive); under `CN1c2ccc(Br)cc2[C@@H]2[C@@H](CCN2S(=O)(=O)c2ccc(F)cc2)[C@@H]1CO`, -1.32% (inactive).
As for `C[C@@H]1CN([C@H](C)CO)C(=O)c2cccc(NS(=O)(=O)c3ccc(F)cc3)c2O[C@@H]1CN(C)S(=O)(=O)c1ccccc1`, the inhibition was 2.48% (inactive).
Under `COc1ccc(S(=O)(=O)Nc2cccc3c2O[C@@H](CN(C)S(=O)(=O)c2c(C)noc2C)[C@@H](C)CN([C@H](C)CO)C3=O)cc1` stands 4.47% (inactive).
The value for `Cc1ccccc1-c1ccc2c(c1)O[C@@H](CN(C)Cc1ccc(C(=O)O)cc1)[C@H](C)CN([C@H](C)CO)S2(=O)=O` was 0.48% (inactive).
The value for `CN1C[C@@H](CO)O[C@@H](n2cnc3c(N4CCN(CCO)CC4)ncnc32)C1` was -0.96% (inactive); that for `C[C@H](O)C#Cc1cnc2c(c1)C(=O)N([C@H](C)CO)C[C@@H](C)[C@@H](CN(C)C(=O)Nc1ccc(C(F)(F)F)cc1)O2` was -3.33% (inactive).
Take `Cc1noc(C)c1NC(=O)N(C)C[C@H]1Oc2ccc(NS(=O)(=O)c3ccc(Cl)cc3)cc2CC(=O)N([C@H](C)CO)C[C@@H]1C`: the inhibition was -4.2% (inactive).
Under `COc1ccc(/C=C(\NC(=O)c2ccccc2)C(=O)NCCN2CCOCC2)cc1OC` stands -3.48% (inactive).
`C#CCOCCOCCOCCNc1nc(N2CCN(C(=O)C([C@@H](C)O)n3cc([C@@H](N)CCCCN)nn3)CC2)nc(N2CCN(C(=O)[C@H](CCCCN)n3cc(CN)nn3)CC2)n1` (some centres not stated): the inhibition is 69.5% (active).
Under `CN1C(=O)c2cc(NS(=O)(=O)c3ccc(Cl)cc3)ccc2OC[C@@H]2O[C@H](CC(=O)O)CC[C@@H]21` stands -1.23% (inactive); under `O=C(C1CCC1)N1CC[C@H]2[C@H](CO)Nc3ccc(-c4cccc(F)c4)cc3[C@H]21`, 2.5% (inactive); under `CO[C@@H]1CN(C)C(=O)c2cc(NS(=O)(=O)c3ccc(Cl)cc3)ccc2OC[C@H](C)NC[C@@H]1C`, -8.54% (inactive).
The value for `CC(C)NC(=O)N(C)C[C@H]1Oc2ncc(-c3ccccc3F)cc2C(=O)N([C@@H](C)CO)C[C@@H]1C` was -5.71% (inactive); that for `CCOc1ccc(OCCSc2nc3ccccc3n2CC(=O)O)cc1` was -7.61% (inactive); that for `C#CCOCCOCCOCCNc1nc(N2CCN(C(=O)[C@H](CCCCN)n3cc([C@@H](N)C(C)CC)nn3)CC2)nc(N2CCN(C(=O)[C@H](Cc3ccc(O)cc3)n3cc([C@@H](N)C(C)CC)nn3)CC2)n1` (some centres not stated) was -6.01% (inactive).
The value for `Cc1cc(Nc2cc(N3CCN(C)CC3)nc(Sc3ccc(NC(=O)C4CC4)cc3)n2)n[nH]1` was 17.6% (inactive).
As to `O=C(NC1Cc2ccccc2C1)[C@@H]1[C@@H](CO)[C@@H]2Cn3c(ccc(C4=CCCC4)c3=O)[C@H]1N2CC1CC1`, the inhibition was 2.91% (inactive).
Regarding `C[C@@H]1CN([C@@H](C)CO)C(=O)c2cc(-c3ccncc3)cnc2O[C@@H]1CN(C)C(=O)C1CCCCC1`, the inhibition is -1.52% (inactive).
Under `CCC(=O)N1C[C@H](C)[C@H](OC)CN(C)C(=O)c2ccc(NC(=O)Nc3ccccc3)cc2OC[C@H]1C` stands -3.3% (inactive).
Under `O=C(NCCCN1CCOCC1)c1cc(-c2ccccc2F)no1` stands -15.8% (inactive); under `C[C@@H]1CCCCO[C@@H](CN(C)C(=O)c2ccccc2)[C@@H](C)CN([C@@H](C)CO)C(=O)c2cc(NS(=O)(=O)c3ccccc3)ccc2O1`, -0.712% (inactive).
The value for `CCC(=O)N(C)C[C@H]1Oc2ncc(-c3ccc(C)cc3)cc2C(=O)N([C@@H](C)CO)C[C@@H]1C` was 12% (inactive).
As to `O=C(NCCN1CCN(Cc2ccccc2)CC1)c1cc2c(=O)[nH]c3ccccc3c2s1`, the inhibition was -0.046% (inactive).
The value for `O=C(CCCN1C(=O)c2cccc3cccc(c23)C1=O)N1CCN(Cc2ccc3c(c2)OCO3)CC1` was 8.9% (inactive); that for `Cc1cccn2c(=O)c3cc(C#N)c(=NC(=O)c4cccnc4)n(CC4CCCO4)c3nc12` (configuration not stated) was -4.7% (inactive).
Under `COc1ccc(NC(=O)N(C)C[C@H]2OCc3ccccc3-c3ccccc3C(=O)N([C@H](C)CO)C[C@@H]2C)cc1` stands -9.7% (inactive).
Consider `O=C(c1cccnc1)N1CCCCN2[C@@H](CO)[C@H](c3ccc(C#Cc4ccccc4)cc3)[C@@H]2C1`, for which the inhibition was 1.81% (inactive).
Under `CO[C@H]1CN(C)C(=O)c2cc(NC(=O)C3CCC3)ccc2OC[C@H](C)N(Cc2nccs2)C[C@H]1C` stands 2.2% (inactive); under `COc1ccc(NC(=O)N(C)C[C@H]2OCCCC[C@@H](C)Oc3ccc(NC(=O)c4ccncc4)cc3C(=O)N([C@@H](C)CO)C[C@H]2C)cc1`, 2.64% (inactive).
The value for `NC(N)=Nc1nc(-c2ccccc2)c2cc(Cl)ccc2n1` was 58.9% (active); that for `COCCCn1c(C(=O)NC2CCCCC2)cc2c(=O)n3cccc(C)c3nc21` was -1.16% (inactive).
For the molecule `C[C@H]1CN([C@@H](C)CO)C(=O)Cc2cc(NS(C)(=O)=O)ccc2O[C@@H]1CN(C)S(=O)(=O)c1ccc(Cl)cc1`, the inhibition was 4.72% (inactive).
The value for `COc1cccc(C#Cc2ccc([C@H]3[C@@H](CO)N(C(=O)c4ccccn4)[C@H]3C#N)cc2)c1` was -3.06% (inactive); that for `COc1ccc(S(=O)(=O)N2CC[C@H]3[C@@H](CO)N(C)c4ccc(C#Cc5ccccc5OC)cc4[C@H]32)cc1` was 17.3% (inactive).
As to `C[C@@H](NC(=O)C[C@H]1C[C@H]2c3cc(NC(=O)C4CCOCC4)ccc3O[C@H]2[C@@H](CO)O1)c1ccccc1`, the inhibition was -0.474% (inactive).

Source of the values: PubChem BioAssay AID602329 (Broad Institute, 2012).
